# Laboratory results reported in PubChem BioAssay AID1851 (National Center for Advancing Translational Sciences (NCATS), 2009).
# Out of some 16,000 compounds screened, about 2,600 (16%) were called active. Another 20% or so got no clear call; they are omitted. Calls follow the shape of the dose curve; as a rule, active = well fitted curve in the direction sought with a large enough effect; inconclusive = small, poorly fitted or top-dose-only effect, or effect the other way; inactive = no such curve, though single readings can be large or run the other way. These entries were drawn from the full list.
# Target: Cytochrome P450 2D6 (Homo sapiens) (UniProt P10635)
# Sequence (P10635 whole entry, looked up): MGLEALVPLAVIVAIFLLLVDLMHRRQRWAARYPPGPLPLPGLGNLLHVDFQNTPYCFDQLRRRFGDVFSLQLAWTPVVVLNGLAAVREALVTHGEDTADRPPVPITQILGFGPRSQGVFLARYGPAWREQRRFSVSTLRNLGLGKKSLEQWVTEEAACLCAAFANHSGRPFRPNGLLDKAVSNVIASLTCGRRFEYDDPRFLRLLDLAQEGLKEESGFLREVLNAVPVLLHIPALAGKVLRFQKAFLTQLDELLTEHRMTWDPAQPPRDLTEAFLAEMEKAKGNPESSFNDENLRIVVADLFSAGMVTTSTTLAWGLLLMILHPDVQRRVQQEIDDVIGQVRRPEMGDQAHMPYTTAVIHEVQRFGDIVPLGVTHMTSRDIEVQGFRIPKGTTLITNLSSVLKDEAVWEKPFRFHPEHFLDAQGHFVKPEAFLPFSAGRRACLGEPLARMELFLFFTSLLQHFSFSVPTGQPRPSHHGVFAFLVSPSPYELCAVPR
# Assay: Cytochrome panel assay with activity outcomes
# Conditions: recombinant CYP, pro-luciferin dealkylation, luminescence, p450-cyp2d6; series mostly up to 57.1 µM
# % is scaled to controls: 0 for no effect and ±100 for the full control effect.
SMILES,AC50,"activity, negative = inhibition"
Cc1ccc(-n2ncc3c(=O)n(CC(=O)NCC4CCCO4)cnc32)cc1 (stereo not given),inactive,
CN(C)CN1C(=O)S/C(=C2/C(=O)N(CN(C)C)c3ccccc32)C1=O,,-3.13% [at 11.4 µM] (inactive)
COCCn1c(=O)cnc2cnc(Nc3cccc(OC)c3)nc21,inactive,
COc1cccc(Nc2ncc3ncc(=O)n(C)c3n2)c1,inactive,
Cn1cc(-c2nc3cnc(Oc4ccccc4)nc3n(Cc3cccs3)c2=O)c2ccccc21,inactive,
CC(C)NC(=O)COC(=O)c1cc(=O)[nH]c2ccccc12,inactive,
CN(Cc1ccccc1)Cn1ccnc1,794 nM (active),
COC(=O)C1(C)C=C2C(=C(c3ccccc3)C(=O)C2C)CN1 (stereo not given),inactive,
O[C@H](CCCN1CCN(c2ncc(F)cn2)CC1)c1ccc(F)cc1,inactive,
COc1ccc(NC(=O)c2ccc(COc3ccccc3)o2)cc1,inactive,
OC(COCC1COc2ccccc2O1)CN1CCc2ccccc2C1 (stereo not given),447 nM (active),
COc1ccc(CNc2ccnc(-c3ccccc3OC)n2)c(OC)c1,3980 nM (active),
C[C@@H](C(=O)Nc1ccc2ccccc2c1)[C@H]1C[C@]1(C)[C@H](NP(=O)(c1ccccc1)c1ccccc1)c1ccccc1,794 nM (active),
CCn1c(CCNC(=O)c2ccccc2Cl)n[nH]c1=S,inactive,
COc1ccc2[nH]cc(C=O)c2c1,inactive,
O=C(NCC1COc2ccccc2O1)C1C2C=CC3(CN(Cc4cccs4)C(=O)C13)O2 (stereo not given),14100 nM (active),
CN(C)CCCN1c2ccccc2Sc2ccc3ccccc3c21,1260 nM (active),
OC[C@@H]1O[C@@H](n2cnc3c(SCc4ccccc4)ncnc32)[C@@H](O)[C@H]1O,,-0.968% [at 11.4 µM] (inactive)
COc1ccc(C2C(C(=O)c3ccco3)=C(O)C(=O)N2Cc2cccnc2)cc1OC (stereo not given),inactive,
O=S(=O)(/N=C(/Nc1ccccn1)c1ccccc1)c1ccccc1,inactive,
NCCOB(c1ccccc1)c1ccccc1,inactive,
CCOC(=O)C1=C(C)NC2=C(C(=O)C(C(=O)OCC)C(c3ccc(OC)cc3)C2)C1c1ccccn1 (stereo not given),inactive,
CCOc1ccc(NC(=O)c2oc3ccccc3c2NC(=O)CC)cc1,inactive,
CC1CCCC(C)N1C(=O)C1CC(c2ccc(F)cc2)=NO1 (stereo not given),inactive,

SMILES,AC50,"activity, negative = inhibition"
O=C(O)CCC(=O)N1CCc2cc(S(=O)(=O)NCc3cccs3)ccc21,inactive,
CCC(CC)C(=O)c1c[nH]c(C(=O)NCCc2ccccn2)c1,inactive,
CSc1nnnc2ccccc12,,0.441% [at 11.4 µM] (inactive)
O=C(Nc1ccccn1)c1ccco1,inactive,
Oc1ccc([C@@H]2CNCc3sccc32)cc1O,inactive,
CCCC1C(=O)N(c2ccccc2)C1c1ccccc1 (stereo not given),inactive,
CCN1C(=O)c2cccc3c(NC(=O)c4cccc(N5C(=O)CCC5=O)c4)ccc1c23,inactive,
COc1ccccc1NC(=O)CN1CCN(C2c3ccccc3-c3ccccc32)CC1,25.1 nM (active),
N#Cc1nc(COc2ccccc2Cl)oc1NCc1ccco1,2820 nM (active),
Cc1noc(C)c1C(=O)N1CCC[C@@]2(CCN(c3ccccc3)C2)C1,inactive,
COc1cc(=O)n2c(n1)SCCC2,inactive,
CN[C@@H](c1ccncc1)[C@@H](NC)c1ccncc1,,-10.1% [at 11.4 µM] (inactive)
O=C(c1cc(C(F)(F)F)cc(C(F)(F)F)c1)N1CCC2(CC1)CN(c1ccccc1)C2,inactive,
c1ccc(-c2nccc(-c3ccc(-n4cnc5ccccc54)cc3)n2)nc1,inactive,
COc1ccc(C(CNC(=O)c2cc(=O)[nH]c3ccccc23)N2CCCC2)cc1 (stereo not given),14100 nM (active),
O=c1[nH]ncn2cccc12,inactive,
COc1ccc(S(=O)(=O)Nc2cccc(Cl)c2)cc1OC,inactive,
O=C(Oc1ccccc1[N+](=O)[O-])c1cccnc1,inactive,
Cc1nc2cncnc2n(Cc2ccc(F)cc2)c1=O,inactive,
CC(C)C(=O)Nc1ccc(Sc2ccc(F)cc2)cc1,inactive,
CCCC[C@@H]1C[C@H]1C(NC(=O)c1cccnc1)c1ccc(-c2ccccc2)cc1 (stereo not given in full),inactive,
CC(=O)/C=C/c1ccc2ccccc2n1,inactive,
Cc1ccccc1S(=O)(=O)O[C@@H]1NS(=O)(=O)c2ccccc21,,6.51% [at 11.4 µM] (inactive)
COC(=O)c1cc(Br)c(=O)n(CCc2ccc(O)cc2)c1,inactive,

SMILES,AC50,"activity, negative = inhibition"
CCc1ccc(CN(C(=O)c2cc3ccccc3oc2=O)C2CCS(=O)(=O)C2)cc1 (stereo not given),inactive,
O=C(O)c1cc(=O)c2ccc(Cl)cc2[nH]1,inactive,
CC(C)(C)N1C(=O)[C@@H]2[C@H]3C(=CC[C@H]2C1=O)C(=O)[C@H]1O[C@H]1[C@H]3O,,11.6% [at 11.4 µM] (inactive)
Clc1ccc2c(N3CCC(CCC4CCN(c5ncnc6cc(Cl)ccc56)CC4)CC3)ncnc2c1,794 nM (active),
COC(=O)c1c(C)[nH]c(C)c1C(=O)c1ccccc1Cc1ccccc1,inactive,
Cc1nnc(NC(=O)CSc2ncnc3c2cnn3-c2ccccc2C)s1,inactive,
COc1ccc(C2(C(=O)N3CCOCC3)CCCC2)cc1,inactive,
COc1ccccc1CNC(=O)C1CCN(S(=O)(=O)N2CC(C)CC(C)C2)CC1 (stereo not given),inactive,
Cc1cccc(C(=O)O/N=C(\N)c2cccc([N+](=O)[O-])c2)c1,inactive,
Cc1ccc(-c2csc(N3CCC(NS(=O)(=O)c4ccc5c(c4)OCCO5)CC3)n2)cc1,inactive,
O=c1cc(O)cc(/C=C\c2ccc(O)c(O)c2)o1,inactive,
CC(C)(C)NC(=O)C(=O)NNC(=O)c1ccccc1,inactive,
CC(NC(=O)C1(C)CC1(Br)Br)C(C)(C)C (stereo not given),inactive,
CCNc1ncc2nc(CCc3ccccc3)c(=O)n(C)c2n1,1580 nM (active),
CC(C)(C)NC[C@H](O)COc1cccc2c1CCC(=O)N2,inactive,
CCCN1C2=NCCCN2c2ccccc21,7080 nM (active),
COc1ccccc1C(c1nnnn1C(C)(C)C)N1CCN(Cc2ccncc2)CC1 (stereo not given),2820 nM (active),
CCS(=O)(=O)c1ccc(O)c(NC(=O)Nc2ccccc2)c1,4470 nM (active),
COc1ccccc1CN(Cc1cc2cc(C)cc(C)c2[nH]c1=O)Cc1nnnn1CC1CCCO1 (stereo not given),inactive,
CN(C)c1ncc2nc(CCc3ccccc3)c(=O)n(CCC#N)c2n1,2510 nM (active),
Cc1c(NC(=O)/C=C/c2cn(-c3ccccc3)nc2-c2ccc(F)cc2)c(=O)n(-c2ccccc2)n1C,inactive,
O=C(NCc1cn(-c2ccccc2)nc1-c1ccccc1)c1cc([N+](=O)[O-])cc([N+](=O)[O-])c1,inactive,
Cc1cc(C(F)F)n2nc(C(=O)Nc3sc4c(c3C#N)CCC(C)C4)nc2n1 (stereo not given),inactive,
N[C@H](CCC(=O)NCC(=O)O)C(=O)O,inactive,

SMILES,AC50,"activity, negative = inhibition"
CCc1ccccc1NC(=O)c1ccc(F)c(S(=O)(=O)N2CCC(C(N)=O)CC2)c1,inactive,
O=C(c1cc(C(F)(F)F)cc(C(F)(F)F)c1)N1CCC2(CC1)CCN(c1ncccn1)CC2,inactive,
Cc1c2c(nc3c(C(=O)NC4CCCC4)cnn13)CCCC2,inactive,
COc1cccc(-c2ccc3ncnc(Nc4ccccc4)c3c2)c1,inactive,
COc1ccc(-c2cnnc(CCCn3ccnc3-c3ccccc3)n2)cc1,,-4.95% [at 11.4 µM] (inactive)
NC(=NCCC[C@H](N)C(=O)O)NO,inactive,
COc1ccc(-n2c(=O)c(-c3cccs3)nc3cnc(N4CCN(C)CC4)nc32)cc1,inactive,
O=C(CC1C(=O)N(c2ccc(Cl)cc2)C(=S)N1CCc1ccncc1)Nc1ccc(F)cc1 (stereo not given),2240 nM (active),
Cc1cc(C(=O)CSc2nnc(-c3ccccc3)o2)c(C)n1CC1COc2ccccc2O1 (stereo not given),inactive,
CCCCCC(=O)O[C@H](CC(=O)O)C[N+](C)(C)C,inactive,
Fc1ccc2c(c1)C1C=CCC1C(c1cc3c(cc1Br)OCO3)N2 (stereo not given),inactive,
CC[n+]1c(P(=O)([O-])c2ccccc2)[nH]c2ccccc21,inactive,
COc1ccc(C2/C(=C(/O)c3ccc4c(c3)CC(C)O4)C(=O)C(=O)N2CCN2CCOCC2)cc1 (stereo not given),inactive,
Cc1cccc(OC2(c3ccccc3)OC(=O)c3ccccc32)c1C (stereo not given),inactive,
CC(C)CN1CCC2(CC1)CCN(C(=O)c1cc(C(F)(F)F)cc(C(F)(F)F)c1)CC2,inactive,
COC(=O)c1ccc(N2CCN(CC(=O)c3ccc(-c4ccccc4)cc3)CC2)c([N+](=O)[O-])c1,12600 nM (active),
Cc1ccc(/C=C/c2ccc(=O)n(Cc3ccc(Cl)cc3Cl)n2)cc1,inactive,
CN1CCN(c2nc3cc(C(F)(F)F)ccc3n3cccc23)CC1,inactive,
O=C(O)Cn1ccnc1[N+](=O)[O-],,0.12% [at 11.4 µM] (inactive)
COCCn1c(=O)c(-c2cc(F)cc(F)c2)nc2cnc(Oc3ccccc3)nc21,inactive,
O=C(O)CCCCCCCC(=O)O,inactive,
Cn1cccc1C(=O)N1CCC2(CC1)CCN(c1ccccn1)CC2,inactive,
COc1ccc(NC(=S)Nc2ncccc2C)c(OC)c1,inactive,
